Several values for one entry are separate records, joined by “and”; a condition that tells them apart may be missing. Identical values can stand only once. Records with an inconclusive call do not appear. Some compounds were tested as several samples or in several runs, with calls that do not always agree. Activity calls are given as the source filed them. Unless noted, calls come from the whole dose curve; as a rule, active = well fitted curve in the direction sought with a large enough effect in the repeat runs; inconclusive = weak or mixed curves; inactive = no such curve, though single readings can be large; an effect the other way counts as inactive or inconclusive.
How the values were obtained:
[1] = qHTS assay to identify small molecule antagonists of the estrogen receptor alpha (ER-alpha) signaling pathway using the BG1 cell line in the presence of 0.1 nM 17-beta-estradiol - cell viability counter screen (AID 1259241); note: nearly all actives have a fitted effect of over 40% in size; note: potency is the fitted concentration of half-maximal effect
Outline: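 Cells were plated and left 24 hr, compounds in DMSO were pinned in, 17beta-estradiol was added to 0.1 nM final, and after 22 hr CellTiter-Fluor reagent was added for 30 min before fluorescence was read.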

[2] = qHTS assay to identify small molecule antagonists of the androgen receptor (AR) signaling pathway using the MDA cell line in the presence of 0.5 nM R1881 - cell viability counter screen (AID 1259242); note: nearly all actives have a fitted effect of over 45% in size; note: potency is the fitted concentration of half-maximal effect
Outline: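 Human breast carcinoma MDA-kb2 cells, cultured without CO2, receive compounds alongside 0.5 nM (final) R1881 agonist. After 16 hr at 37C, viability is taken as live-cell protease signal.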

[3] = qHTS assay to identify small molecule HDAC inhibitors (AID 1259364);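 note: wild-type HCT-116 cells with endogenous class I/II HDAC activity; top concentration of the series differs between compounds; nearly all actives have a fitted effect of over 45% in size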
Outline: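 After a 2 hr compound incubation (37C, 5% CO2), HCT-116 cells seeded at 1,500/well the day before received HDAC-Glo reagent; signal read as luminescence after 30 min at room temperature.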

[4] = qHTS assay to identify small molecule HDAC inhibitors - cell viability counter screen (AID 1259365); note: nearly all actives have a fitted effect of over 50% in size; note: potency is the fitted concentration of half-maximal effect; for activity change, negative = cytotoxicity: series mostly up to about 92 µM
Outline: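 Counter screen in wild-type HCT-116 cells: compounds dissolved in DMSO are pin-transferred onto overnight-plated cells and left 2hr at 37C. ATP-based CellTiter-Glo luminescence then measures viable cells.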

[5] = qHTS assay to identify small molecule agonists of the sonic hedgehog signaling (Shh) pathway - cell viability counter screen (AID 1259366); note: nearly all actives have a fitted effect of over 50% in size; note: potency is the fitted concentration of half-maximal effect
Outline: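 Cells are plated at 2,000 per well and left 4hr at 37C, 5% CO2 before compound addition. After 23hr of treatment, CellTiter-Fluor reagent is added for 1hr at 37C and fluorescence is measured.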

[6] = qHTS assay to identify small molecule antagonists of the sonic hedgehog signaling (Shh) pathway - cell viability counter screen (AID 1259367); note: nearly all actives have a fitted effect of over 55% in size; note: potency is the fitted concentration of half-maximal effect
Outline: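 Fluorescence read-out (CellTiter-Fluor, 1 hr at 37C) taken after 23 hr compound treatment of 3T3 Gli1-Luc cells stimulated with conditioned medium. Cells were seeded at 2,000 per well and pre-incubated 4 hr.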

[7] = qHTS assay to identify small molecule agonists of the sonic hedgehog signaling (Shh) pathway (AID 1259368; calls by dose curve;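 note: NIH/3T3-derived 3T3Gli1-Luc cells carrying a stable Gli1-driven firefly luciferase reporter; series mostly up to about 92 µM; nearly all actives have a fitted effect of over 15% in size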)
Outline: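 Stable NIH/3T3 Gli1-Luc reporter clone; 24 hr cpd exposure after a 4 hr settling period; luminescence endpoint.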

[8] = qHTS assay to identify small molecule antagonists of the sonic hedgehog signaling (Shh) pathway (AID 1259369; calls by dose curve; note: nearly all actives have a fitted effect of over 45% in size; note: potency is the fitted concentration of half-maximal effect)
Outline: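 Gli1 transcriptional reporter (firefly Luc) in NIH/3T3 background, conditioned-medium activated. 24hr exposure, luminescence endpoint.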

[9] = target: Estrogen receptor beta (Homo sapiens) (UniProt Q92731); assay: qHTS assay to identify small molecule agonists of the estrogen receptor beta (ER-beta) signaling pathway (AID 1259377; active = well fitted activation curve with a large enough effect in the signal ratio in the repeat runs, not every such curve was filed as active; the % refers to the signal ratio; note: potency is the fitted concentration of half-maximal effect)
Outline: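 Agonist mode cell assay in GripTite HEK293T cells expressing an ER-beta fusion that drives beta-lactamase from an Upstream Activator Sequence; 16 hr compound exposure at 37C, then 2 h LiveBLAzer B/G FRET substrate at room temperature, fluorescence read-out.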

[10] = target: Estrogen receptor beta (Homo sapiens) (UniProt Q92731); assay: qHTS assay to identify small molecule antagonists of the estrogen receptor beta (ER-beta) signaling pathway (AID 1259378; active = well fitted inhibition curve with a large enough effect in the signal ratio in the repeat runs, not every such curve was filed as active; the % refers to the signal ratio)
Outline: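 ER-beta-UAS-bla HEK293T cells in 2% charcoal-stripped FBS medium treated with compound plus 1nM final 17-beta-estradiol for 16 hr at 37C. Beta-lactamase reporter read by FRET substrate fluorescence after 2 hours at room temperature.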

[11] = qHTS assay to identify small molecule agonists of the androgen receptor (AR) signaling pathway in the presence of an antagonist - cell viability counter screen (AID 1259379);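 note: MDA-kb2 human breast cancer cells carrying an MMTV luciferase reporter; series mostly up to about 92 µM; nearly all actives have a fitted effect of over 25% in size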
Outline: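 Counter screen for cell viability run in parallel with the AR agonist-mode luciferase assay. MDA-kb2 cells were co-treated with nilutamide (3.0uM final) and compounds, then incubated 16 hr at 37C, and CellTiter-Fluor fluorescence was measured.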

[12] = qHTS assay to identify small molecule agonists of the estrogen receptor beta (ER-beta) signaling pathway - cell viability counter screen (AID 1259380); note: nearly all actives have a fitted effect of over 30% in size; note: potency is the fitted concentration of half-maximal effect
Outline: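 In this qHTS counter screen, HEK293T cells carrying an ER-beta/UAS beta-lactamase reporter, grown in 2% charcoal-stripped FBS, received compound for 16 hr; ATP-based CellTiter-Glo luminescence was then read after 30 min at room temperature.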

[13] = qHTS assay to identify small molecule antagonists of the estrogen receptor beta (ER-beta) signaling pathway - cell viability counter screen (AID 1259382); note: nearly all actives have a fitted effect of over 55% in size; note: potency is the fitted concentration of half-maximal effect; for activity change, negative = cytotoxicity: series mostly up to about 92 µM
Outline: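 HEK293T ER-beta-UAS-bla, 2% charcoal-stripped FBS; compounds + 1nM E2 16 hr 37C; CellTiter-Glo luminescence, 30 min RT.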

[14] = qHTS assay to identify small molecule agonists or antagonists of the thyroid stimulating hormone receptor (TSHR) signaling pathway - wild type cell line counter screen (AID 1259384; calls by dose curve)
Outline: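 Wild-type Hek293 cells, 800/well, 18 h at 37C, then compound with Ro20-1724 for 30 min RT. cAMP by HTRF (cAMP-d2/anti-cAMP cryptate), 1 h RT, fluorescence read. 15 concentrations, triplicates.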

[15] = target: Thyrotropin receptor (Homo sapiens) (UniProt P16473); assay: qHTS assay to identify small molecule antagonists of the thyroid stimulating hormone receptor (TSHR) signaling pathway (AID 1259385; calls by dose curve; note: nearly all actives have a fitted effect of over 20% in size)
Outline: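 TSHR-HEK293 cells (800/well) plated 18 h, then compounds with Ro20-1724 and TSH at 1.5 ng/mL final, 30 min at room temperature. cAMP quantified by HTRF (cAMP-d2/anti-cAMP-cryptate, 1 h); 15 concentrations in triplicate.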

[16] = target: Androgen receptor (Homo sapiens) (UniProt P10275); assay: qHTS assay to identify small molecule antagonists of the androgen receptor (AR) signaling pathway using the MDA cell line in the presence of 0.5 nM R1881 (AID 1259243); note: nearly all actives have a fitted effect of over 50% in size
Outline: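 Cells: MDA-kb2 (MMTV-luc). Stimulus: 0.5 nM R1881. Time: 16 hr, 37C, no CO2. Detection: ONE-Glo luminescence after 30 min at RT.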

[17] = target: Estrogen receptor (Homo sapiens) (UniProt P03372); assay: qHTS assay to identify small molecule antagonists of the estrogen receptor alpha (ER-alpha) signaling pathway using the BG1 cell line in the presence of 0.1 nM 17-beta-estradiol (AID 1259244); note: nearly all actives have a fitted effect of over 50% in size
Outline: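 Seeding of stripped-serum-adapted VM7Luc4E2 cells, 24 h attachment, compound transfer, then 0.1 nM final 17beta-estradiol; after 22 h incubation, ONE-Glo reagent and luminescence reading.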

[18] = target: Androgen receptor (Homo sapiens) (UniProt P10275); assay: qHTS assay to identify small molecule agonists of the androgen receptor (AR) signaling pathway in the presence of an antagonist (AID 1259381; calls by dose curve; note: nearly all actives have a fitted effect of over 15% in size)
Outline: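 AR antagonist background: nilutamide 3.0uM final. Cell line: MDA-kb2, MMTV-driven luciferase, responsive to both AR and GR. Exposure 16hr, 37C, no CO2; ONE-Glo luminescence.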

[19] = target: Estrogen receptor (Homo sapiens) (UniProt P03372); assay: qHTS assay to identify small molecule agonists of the estrogen receptor alpha (ER-alpha) signaling pathway in the presence of an antagonist (AID 1259383; calls by dose curve; note: top concentration of the series differs between compounds; nearly all actives have a fitted effect of over 15% in size)
Outline: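 ER-alpha agonism measured under antagonist challenge: 10.0nM ICI-182,780 (final) plus compound, 15 concentrations, 22hr, VM7Luc4E2 ERE-luciferase cells. Read by luminescence.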

[20] = qHTS assay to identify small molecule phospholipidosis (PLD) inducers (AID 1259344; active = well fitted curve in the direction sought with a large enough effect; an effect the other way counts as inactive or inconclusive)
Outline: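 Read-out is LipidTOX Red fluorescence (ex 595/em 615) imaged in HepG2 cells after 24 h compound exposure at 37 C, with Hoechst nuclear counterstain (ex 352/em 461) allowing per-cell normalisation.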
% is set by controls: 0 for no effect and ±100 for the full control effect.

Estrogen receptor beta (Homo sapiens), sequence (Q92731 whole entry, looked up, the tested form may be a part): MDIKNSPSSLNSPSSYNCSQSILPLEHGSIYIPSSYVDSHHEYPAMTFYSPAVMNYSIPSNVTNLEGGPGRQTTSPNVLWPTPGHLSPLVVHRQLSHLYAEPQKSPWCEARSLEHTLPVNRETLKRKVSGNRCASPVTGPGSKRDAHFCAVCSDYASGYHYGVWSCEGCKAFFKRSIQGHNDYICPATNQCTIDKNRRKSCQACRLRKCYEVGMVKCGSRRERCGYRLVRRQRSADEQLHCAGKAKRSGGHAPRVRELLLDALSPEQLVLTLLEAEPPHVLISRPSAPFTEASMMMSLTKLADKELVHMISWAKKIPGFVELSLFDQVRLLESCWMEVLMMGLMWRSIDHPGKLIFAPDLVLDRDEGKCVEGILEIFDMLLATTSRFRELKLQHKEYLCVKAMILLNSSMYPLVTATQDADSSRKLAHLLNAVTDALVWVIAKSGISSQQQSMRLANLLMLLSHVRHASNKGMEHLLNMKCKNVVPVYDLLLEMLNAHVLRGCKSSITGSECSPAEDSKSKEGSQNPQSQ
Estrogen receptor (Homo sapiens), sequence (P03372 whole entry, looked up): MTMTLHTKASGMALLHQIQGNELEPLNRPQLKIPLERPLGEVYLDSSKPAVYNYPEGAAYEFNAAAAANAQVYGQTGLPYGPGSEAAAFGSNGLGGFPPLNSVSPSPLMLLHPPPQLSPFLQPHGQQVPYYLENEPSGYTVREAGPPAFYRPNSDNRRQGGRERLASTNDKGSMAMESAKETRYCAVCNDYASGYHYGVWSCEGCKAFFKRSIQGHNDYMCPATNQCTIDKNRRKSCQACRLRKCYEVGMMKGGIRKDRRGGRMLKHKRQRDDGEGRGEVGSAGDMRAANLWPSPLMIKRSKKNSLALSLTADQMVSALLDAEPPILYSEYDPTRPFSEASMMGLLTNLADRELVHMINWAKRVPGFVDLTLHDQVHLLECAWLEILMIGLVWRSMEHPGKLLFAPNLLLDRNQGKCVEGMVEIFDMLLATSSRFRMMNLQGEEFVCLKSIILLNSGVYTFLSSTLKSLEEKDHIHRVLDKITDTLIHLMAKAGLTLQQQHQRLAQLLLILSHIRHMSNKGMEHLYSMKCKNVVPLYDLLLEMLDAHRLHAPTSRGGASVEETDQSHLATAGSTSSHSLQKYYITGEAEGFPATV
Thyrotropin receptor (Homo sapiens), sequence (P16473 whole entry, looked up): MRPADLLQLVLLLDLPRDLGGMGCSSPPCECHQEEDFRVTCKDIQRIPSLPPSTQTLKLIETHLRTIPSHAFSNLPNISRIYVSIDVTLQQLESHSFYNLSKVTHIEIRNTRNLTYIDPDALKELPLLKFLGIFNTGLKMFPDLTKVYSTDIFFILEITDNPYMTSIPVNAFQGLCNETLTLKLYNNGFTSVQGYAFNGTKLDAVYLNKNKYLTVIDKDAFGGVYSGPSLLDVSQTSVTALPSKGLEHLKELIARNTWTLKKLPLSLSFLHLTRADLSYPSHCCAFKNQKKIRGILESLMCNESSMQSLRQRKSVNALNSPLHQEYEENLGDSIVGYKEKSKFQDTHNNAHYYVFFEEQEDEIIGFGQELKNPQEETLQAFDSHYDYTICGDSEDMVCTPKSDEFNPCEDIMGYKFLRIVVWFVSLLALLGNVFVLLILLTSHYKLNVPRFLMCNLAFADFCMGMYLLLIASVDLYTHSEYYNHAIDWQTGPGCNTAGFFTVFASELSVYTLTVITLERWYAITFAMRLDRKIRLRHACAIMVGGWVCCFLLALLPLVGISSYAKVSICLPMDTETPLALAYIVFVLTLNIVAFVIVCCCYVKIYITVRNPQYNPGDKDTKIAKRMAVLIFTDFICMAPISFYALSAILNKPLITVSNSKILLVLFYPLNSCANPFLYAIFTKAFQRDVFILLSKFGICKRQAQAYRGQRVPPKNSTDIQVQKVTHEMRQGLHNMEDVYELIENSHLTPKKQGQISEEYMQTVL
Androgen receptor (Homo sapiens), sequence (P10275 whole entry, looked up): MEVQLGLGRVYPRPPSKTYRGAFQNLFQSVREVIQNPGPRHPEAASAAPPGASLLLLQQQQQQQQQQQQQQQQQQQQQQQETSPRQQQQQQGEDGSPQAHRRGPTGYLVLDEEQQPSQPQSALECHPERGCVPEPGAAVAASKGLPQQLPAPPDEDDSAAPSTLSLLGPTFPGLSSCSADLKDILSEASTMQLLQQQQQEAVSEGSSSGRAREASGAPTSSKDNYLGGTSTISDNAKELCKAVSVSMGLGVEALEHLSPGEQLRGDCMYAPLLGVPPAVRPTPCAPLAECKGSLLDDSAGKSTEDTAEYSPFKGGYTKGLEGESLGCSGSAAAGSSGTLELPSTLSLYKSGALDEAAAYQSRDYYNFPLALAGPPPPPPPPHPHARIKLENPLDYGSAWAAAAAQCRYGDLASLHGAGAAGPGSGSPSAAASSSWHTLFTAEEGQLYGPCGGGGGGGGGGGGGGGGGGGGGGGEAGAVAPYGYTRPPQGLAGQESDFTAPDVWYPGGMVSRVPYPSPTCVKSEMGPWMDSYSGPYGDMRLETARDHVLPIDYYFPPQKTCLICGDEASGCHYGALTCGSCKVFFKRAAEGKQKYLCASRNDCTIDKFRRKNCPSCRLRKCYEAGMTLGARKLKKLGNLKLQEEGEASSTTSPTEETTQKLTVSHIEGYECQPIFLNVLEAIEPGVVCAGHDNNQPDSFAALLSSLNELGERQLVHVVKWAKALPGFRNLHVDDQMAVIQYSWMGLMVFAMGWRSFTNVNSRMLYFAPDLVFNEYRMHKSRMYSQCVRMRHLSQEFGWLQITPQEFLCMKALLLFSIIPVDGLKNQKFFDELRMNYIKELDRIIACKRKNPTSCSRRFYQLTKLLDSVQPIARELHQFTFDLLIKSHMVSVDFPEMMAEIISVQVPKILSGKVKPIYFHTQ

CC(C)CCCCCCCOC(=O)c1ccccc1C(=O)OCCCCCCCC(C)C
inactive: Potency [1] | Potency [2] | Potency [3] | Potency [4] | Potency [5] | Potency [6] | Potency [7] | Potency [8] | Potency [9] | Potency [10] | Potency [11] | Potency [12] | Potency [13] | outcome [14] | Potency [15]

Nc1c(Br)cc(Br)c2c1C(=O)c1ccccc1C2=O
inactive: activity change, negative = cytotoxicity [1] -0.0291% [at 19 µM] | activity, negative = inhibition [16] -15.1% [at 19 µM] | activity change, negative = inhibition [17] 16.5% [at 19 µM] | activity change, negative = inhibition [3] -14.9% [at 19 µM] | activity change, negative = cytotoxicity [4] -8.35% [at 19 µM] | viability change, negative = cytotoxic [6] -3.04% [at 19 µM] | activity change [7] 9.18% [at 18.9 µM, stronger effect = higher value] | activity change, negative = inhibition [8] -1.9% [at 19 µM] | activity change, negative = cytotoxicity [11] -5.97% [at 19 µM] | activity change, negative = cytotoxicity [12] -3.72% [at 19 µM] | activation [18] 0.208% [at 19 µM] | activity change, negative = cytotoxicity [13] 0.853% [at 19 µM] | activation [19] 1.8% [at 19 µM] | cAMP activity change [14] 2.44% [at 18.9 µM] | activity change, negative = inhibition [15] -1.61% [at 19 µM]

[Cl-].[Cl-].[Hg+2]
inactive: outcome [20] | Potency [7] | Potency [11]
active: Potency [1] 27.2 µM and 21.7 µM | Potency [2] 6.86 µM | Potency [4] 68.2 µM | Potency [5] 682 nM and 2.17 µM | Potency [6] 964 nM and 1.93 µM | Potency [8] 34.2 nM and 243 nM | Potency [12] 5.42 µM and 3.86 µM | Potency [13] 4.31 µM and 4.86 µM

C[C@@H]1C[C@@H]([C@H](O)CC2CC(=O)NC(=O)C2)C(=O)[C@@H](C)C1
inactive: Potency [1] | Potency [2] | PLD induction [20] 2.68% [at 7.66 µM] | Potency [4] | Potency [7] | Potency [9] | Potency [11] | Potency [13] | outcome [14] | Potency [15]
active: Potency [5] 2.16 µM | Potency [6] 136 nM and 969 nM | Potency [8] 12.1 nM and 48.6 nM and 150 nM

CCCCCl
inactive: Potency [1] | Potency [2] | outcome [20] | Potency [3] | Potency [4] | Potency [5] | Potency [6] | Potency [7] | Potency [11] | Potency [12] | Potency [13] | outcome [14] | Potency [15]

N#CC(C#N)=C(C#N)C#N
inactive: Potency [1] | Potency [2] | Potency [17] | Potency [4] | Potency [7] | Potency [9] | Potency [10] | Potency [12] | Potency [13] | Potency [19] | outcome [14]
active: Potency [8] 14.3 µM

CC1(C)CC(=O)CC(C)(C)N1[O]
inactive: Potency [1] | Potency [2] | Potency [3] | Potency [4] | Potency [5] | Potency [6] | Potency [7] | Potency [8] | Potency [9] | Potency [10] | Potency [11] | Potency [12] | Potency [13] | outcome [14]

Nc1cc(Cl)cc(C(=O)O)c1Cl
inactive: Potency [1] | Potency [2] | Potency [3] | Potency [4] | Potency [5] | Potency [6] | Potency [7] | Potency [8] | Potency [9] | Potency [10] | Potency [11] | Potency [12]

Clc1ccc(Cl)c(Cl)c1
inactive: Potency [1] | Potency [2] | Potency [4] | Potency [5] | Potency [6] | Potency [7] | Potency [8] | Potency [10] | Potency [11] | Potency [13] | outcome [14] | Potency [15]
59.5 µM (active) and inactive: Potency [9]

CCCN(CCOc1c(Cl)cc(Cl)cc1Cl)C(=O)n1ccnc1
inactive: Potency [1] | Potency [2] | Potency [3] | Potency [4] | Potency [5] | Potency [6] | Potency [7] | Potency [11] | Potency [12] | Potency [13] | outcome [14] | Potency [15]

Clc1ccccc1
inactive: Potency [1] | Potency [2] | Potency [17] | Potency [4] | Potency [7] | Potency [11] | Potency [12] | Potency [13] | Potency [19] | outcome [14]
active: Potency [6] 26.9 µM | Potency [8] 0.479 µM

OCCCl
inactive: Potency [1] | Potency [2] | Potency [4] | Potency [5] | Potency [6] | Potency [7] | Potency [8] | Potency [9] | Potency [10] | Potency [11] | Potency [12] | Potency [13]

Cc1ccccc1
inactive: Potency [1] | Potency [2] | Potency [3] | Potency [4] | Potency [5] | Potency [6] | Potency [7] | Potency [9] | Potency [10] | Potency [11] | outcome [14] | Potency [15]
